Assay results as given in PubChem BioAssay AID1159580 (chemical genetic matrix, 2015).
Values joined by “and” are separate entries in the source; they are usually repeats but may differ in a detail not shown here. Identical values can stand only once. The whole screen tested about 5,500 compounds, of which about 2,000 (36%) were called active. About 18% were inconclusive and are not listed. Rule as the data show it: active = normalized growth mostly below about 0.91 (no sharp cut-off); inconclusive = no clear call, values can overlap the other calls; inactive = mostly above about 0.92. Some of the results follow.

Experiment: chemical genetic growth profiling, strain panel (AID 1159580);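 also: tested at 20 µM; growth read once vehicle control cultures reached saturation at 30 °C; 1 = growth at the plate median or of vehicle wells; lower values mean less growth of the strain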
Conditions: S. cerevisiae deletion strains, growth OD

Measured: normalized growth

CCN(CC)CCNc1ccc(CO)c2sc3ccccc3c(=O)c12
inactive: locus YAL013W, strain DEP1, hits give low values 1.01 | locus YAL021C, strain ccr4, hits give low values 0.994 | locus YAL026C, strain drs2, hits give low values 0.999 | locus YAL030W, strain snc1, hits give low values 1.01 | locus YBL061C, strain skt5, hits give low values 1 | locus YBR009C, strain hhf1, hits give low values 1.01 | locus YBR021W, strain FUR4, hits give low values 0.955 | locus YBR023C, strain chs3, hits give low values 1 | locus YBR171W, strain sec66, hits give low values 1.02 | locus YBR229C, strain ROT2, hits give low values 1 | locus YBR231C, strain swc5, hits give low values 1 | locus YBR279W, strain paf1, hits give low values 1 | locus YCL011C, strain gbp2, hits give low values 1 | locus YCL016C, strain dcc1, hits give low values 1 | locus YCL029C, strain bik1, hits give low values 1.01 | locus YCL069W, strain vba3, hits give low values 1.01 | locus YCR088W, strain abp1, hits give low values 1.01 | locus YDL005C, strain med2, hits give low values 1.01 | locus YDL035C, strain GPR1, hits give low values 0.992 | locus YDL040C, strain nat1, hits give low values 0.993 | locus YDL074C, strain BRE1, hits give low values 0.948 | locus YDL101C, strain DUN1, hits give low values 0.979 | locus YDL134C, strain PPH21, hits give low values 0.996 | locus YDL185W, strain tfp1, hits give low values 1 | locus YDL192W, strain arf1, hits give low values 1.01 | locus YDR001C, strain nth1, hits give low values 1.01 | locus YDR069C, strain doa4, hits give low values 1.01 | locus YDR101C, strain arx1, hits give low values 1 | locus YDR137W, strain rgp1, hits give low values 0.894 | locus YDR150W, strain NUM1, hits give low values 1 | locus YDR159W, strain sac3, hits give low values 1 | locus YDR162C, strain NBP2, hits give low values 0.969 | locus YDR195W, strain ref2 1.07 | locus YDR297W, strain sur2, hits give low values 1.01 | locus YDR318W, strain mcm21, hits give low values 1 | locus YDR334W, strain swr1, hits give low values 1 | locus YDR335W, strain msn5, hits give low values 1.02 | locus YDR388W, hits give low values 1.01 | locus YDR392W, strain spt3, hits give low values 0.999 | locus YDR502C, strain sam2, hits give low values 0.961 | locus YEL003W, strain gim4, hits give low values 1.01 | locus YEL037C, strain rad23, hits give low values 1.01 | locus YEL061C, strain CIN8 (second series), hits give low values 0.999 | locus YEL061C, strain CIN8, hits give low values 0.999 | locus YER015W, strain faa2, hits give low values 1 | locus YER016W, strain bim1, hits give low values 0.99 | locus YER110C, hits give low values 1.02 | locus YER111C, strain swi4, hits give low values 1 | locus YER155C, strain BEM2 (second series), hits give low values 0.972 | locus YER155C, strain BEM2, hits give low values 1.03 | locus YER167W, strain BCK2, hits give low values 1 | locus YFR010W, strain ubp6, hits give low values 0.999 | locus YGL078C, strain dbp3, hits give low values 1.01 | locus YGL086W, strain mad1, hits give low values 1 | locus YGL167C, strain pmr1, hits give low values 1.01 | locus YGL173C, strain kem1, hits give low values 1.01 | locus YGL227W, strain vid30, hits give low values 0.989 | locus YGL240W, strain doc1, hits give low values 1.01 | locus YGL248W, strain PDE1, hits give low values 1 | locus YGL253W, strain hxk2, hits give low values 1.01 | locus YGR078C, strain PAC10, hits give low values 0.975 | locus YGR135W, strain pre9, hits give low values 0.971 | locus YGR229C, strain SMI1, hits give low values 0.998 | locus YGR252W, strain gcn5, hits give low values 0.918 | locus YHR013C, strain ard1, hits give low values 1.01 | locus YHR027C, strain rpn1, hits give low values 1.01 | locus YHR030C, strain SLT2, hits give low values 1.01 | locus YHR079C, strain IRE1 (second series), hits give low values 1.01 | locus YHR079C, strain IRE1, hits give low values 1.01 | locus YHR094C, strain hxt1, hits give low values 1.02 | locus YHR129C, strain ARP1, hits give low values 0.995 | locus YHR142W, strain chs7, hits give low values 1.01 | locus YHR200W, strain rpn10, hits give low values 1.02 | locus YIL066C, strain RNR3, hits give low values 0.968 | locus YIL073C, strain SPO22, hits give low values 1.18 | locus YIL125W, strain kgd1, hits give low values 1.01 | locus YIR030C, strain dcg1, hits give low values 1.02 | locus YJL092W, strain hpr5, hits give low values 1 | locus YJL095W, strain BCK1 (second series), hits give low values 1.01 | locus YJL095W, strain BCK1, hits give low values 0.952 and 1.02 | locus YJL115W, strain asf1, hits give low values 1.03 | locus YJL129C, strain trk1, hits give low values 1 | locus YJL134W, strain LCB3, hits give low values 1 | locus YJL154C, strain vps35, hits give low values 1.01 | locus YJL164C, strain tpk1, hits give low values 1.01 | locus YJL166W, strain qcr8, hits give low values 1.02 | locus YJL168C, strain set2, hits give low values 1.02 | locus YJL187C, strain SWE1 (second series), hits give low values 0.986 | locus YJL187C, strain SWE1, hits give low values 1 | locus YJR043C, strain POL32, hits give low values 1 | locus YJR066W, strain TOR1, hits give low values 0.949
